# Laboratory results as given in PubChem BioAssay (Tox21).
# A number with no mark means an inactive call. Inconclusive results are not listed. Entries that show only a call come without a potency. Activity calls are given as the source filed them. Unless noted, calls come from the whole dose curve; as a rule, active = well fitted curve in the direction sought with a large enough effect in the repeat runs; inconclusive = weak or mixed curves; inactive = no such curve, though single readings can be large; an effect the other way counts as inactive or inconclusive.
# Assays:
# [1] = A CellTox Green Cytotoxicity Assay to monitor cytotoxicity in HepG2 cells - 8 hour (AID 1224890); note: nearly all actives have a fitted effect of over 45% in size
# Procedure, shortened: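 Continuous culture of HepG2 cells with a membrane-impermeant DNA dye; rising fluorescence marks dead cells. Compound exposure lasted up to 40 h at 37 C, with reads every 8 h from 0 h.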
# [2] = qHTS assay to identify small molecule antagonists of the estrogen receptor alpha (ER-alpha) signaling pathway using the BG1 cell line in the presence of 0.1 nM 17-beta-estradiol - cell viability counter screen (AID 1259241); note: nearly all actives have a fitted effect of over 40% in size; note: potency is the fitted concentration of half-maximal effect
# Procedure, shortened: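 Cytotoxicity counter-screen: live-cell protease activity measured by fluorescence (30 min reagent step) in the same wells. Cells were VM7Luc4E2 with endogenous ER-alpha and ERE-driven luciferase, treated 22 hr at 37C alongside 0.1 nM 17beta-estradiol final.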
# [3] = qHTS assay to identify small molecule antagonists of the androgen receptor (AR) signaling pathway using the MDA cell line in the presence of 0.5 nM R1881 - cell viability counter screen (AID 1259242); note: nearly all actives have a fitted effect of over 45% in size; note: potency is the fitted concentration of half-maximal effect
# Procedure, shortened: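 Fluorescence from CellTiter-Fluor, which reports protease activity of live cells, was read 30 min after reagent addition to MDA-kb2 cells that had been incubated 16 hr with compound and 0.5 nM R1881.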
# [4] = target: Estrogen receptor (Homo sapiens) (UniProt P03372); test: qHTS assay to identify small molecule antagonists of the estrogen receptor alpha (ER-alpha) signaling pathway using the BG1 cell line in the presence of 0.1 nM 17-beta-estradiol (AID 1259244); note: nearly all actives have a fitted effect of over 50% in size; note: potency is the fitted concentration of half-maximal effect
# Procedure, shortened: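 Quantitative high-throughput screen in VM7Luc4E2 cells: compound plus 0.1 nM E2 (final), 22 h, 37C, 5% CO2; ONE-Glo added, 30 min room temperature, luminescence measured.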
# [5] = qHTS assay to identify small molecule HDAC inhibitors (AID 1259364); note: nearly all actives have a fitted effect of over 45% in size; note: potency is the fitted concentration of half-maximal effect
# Procedure, shortened: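 Endogenous HDAC class I/II activity was measured in wild-type HCT-116 cells by HDAC-Glo luminescence after 2 h compound treatment.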
# [6] = qHTS assay to identify small molecule HDAC inhibitors - cell viability counter screen (AID 1259365); note: series mostly up to about 92 µM; nearly all actives have a fitted effect of over 50% in size
# Procedure, shortened: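 CellTiter-Glo luminescence (30 min, room temperature) reported viability after a 2 h compound exposure at 37 C. Cells: wild-type HCT-116, 1,500 per well, seeded the night before.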
# [7] = qHTS assay to identify small molecule agonists of the sonic hedgehog signaling (Shh) pathway - cell viability counter screen (AID 1259366); note: nearly all actives have a fitted effect of over 50% in size; note: potency is the fitted concentration of half-maximal effect
# Procedure, shortened: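 Cytotoxicity counter screen: CellTiter-Fluor reagent added after 23 h compound exposure, then 1 h at 37C and fluorescence read. Cells were 3T3 Gli1-Luc, seeded 2,000 per well and dosed 4 h post-plating.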
# [8] = qHTS assay to identify small molecule antagonists of the sonic hedgehog signaling (Shh) pathway - cell viability counter screen (AID 1259367); note: nearly all actives have a fitted effect of over 55% in size; note: potency is the fitted concentration of half-maximal effect
# Procedure, shortened: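 After a 4 hr settling period, 3T3 Gli1-Luc cells were treated with DMSO-dissolved chemicals and conditioned medium, kept 24 hr at 37C in 5% CO2, and assayed for viability by CellTiter-Fluor fluorescence following 1 hr reagent incubation.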
# [9] = qHTS assay to identify small molecule agonists of the sonic hedgehog signaling (Shh) pathway (AID 1259368; calls by dose curve;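 note: NIH/3T3-derived 3T3Gli1-Luc cells carrying a stable Gli1-driven firefly luciferase reporter; series mostly up to about 92 µM; nearly all actives have a fitted effect of over 15% in size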)
# Procedure, shortened: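 Luminescent signal was taken as a measure of Gli1-controlled luciferase expression in stably transfected NIH/3T3-derived cells that had been treated for 24 hr with compounds delivered in DMSO.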
# [10] = qHTS assay to identify small molecule antagonists of the sonic hedgehog signaling (Shh) pathway (AID 1259369; calls by dose curve; note: nearly all actives have a fitted effect of over 45% in size; note: potency is the fitted concentration of half-maximal effect)
# Procedure, shortened: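 Screening used 3T3Gli1-Luc cells at 2,000 per well, compounds delivered in DMSO, and conditioned medium as agonist stimulus; plates incubated 24hr at 37 C and 5% CO2 before a 30min luciferase step.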
# [11] = target: Estrogen receptor beta (Homo sapiens) (UniProt Q92731); test: qHTS assay to identify small molecule agonists of the estrogen receptor beta (ER-beta) signaling pathway (AID 1259377; active = well fitted activation curve with a large enough effect in the signal ratio in the repeat runs, not every such curve was filed as active; the % refers to the signal ratio)
# Procedure, shortened: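 Ratiometric beta-lactamase FRET read-out came after 2 h substrate loading at room temperature. It followed 16 h compound treatment at 37C of GripTite HEK293T cells carrying a UAS-bla reporter, plated in 2% charcoal-stripped FBS medium.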
# [12] = target: Estrogen receptor beta (Homo sapiens) (UniProt Q92731); test: qHTS assay to identify small molecule antagonists of the estrogen receptor beta (ER-beta) signaling pathway (AID 1259378; active = well fitted inhibition curve with a large enough effect in the signal ratio in the repeat runs, not every such curve was filed as active; the % refers to the signal ratio; note: potency is the fitted concentration of half-maximal effect)
# Procedure, shortened: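 ER-beta-UAS-bla HEK293T (GripTite) cells in 2% charcoal-stripped FBS medium were preincubated 6 hr at 37C, dosed with compound, then stimulated with 1 nM E2 (final) for 16 hr; beta-lactamase reporter read by B/G FRET fluorescence after 2 hr substrate loading.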
# [13] = qHTS assay to identify small molecule agonists of the androgen receptor (AR) signaling pathway in the presence of an antagonist - cell viability counter screen (AID 1259379); note: nearly all actives have a fitted effect of over 25% in size; note: potency is the fitted concentration of half-maximal effect
# Procedure, shortened: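 In MDA-kb2 cells (human breast carcinoma, MMTV-luciferase), compounds at 15 concentrations plus 3.0uM nilutamide; 16 hr, 37C, 0% CO2; CellTiter-Fluor fluorescence read for viability.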
# [14] = qHTS assay to identify small molecule agonists of the estrogen receptor beta (ER-beta) signaling pathway - cell viability counter screen (AID 1259380); note: nearly all actives have a fitted effect of over 30% in size; note: potency is the fitted concentration of half-maximal effect
# Procedure, shortened: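 Viability of ER-beta-UAS-bla HEK293T cells was determined by CellTiter-Glo luminescence following 16 hr treatment with test compounds at 37C.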
# [15] = qHTS assay to identify small molecule antagonists of the estrogen receptor beta (ER-beta) signaling pathway - cell viability counter screen (AID 1259382); note: nearly all actives have a fitted effect of over 55% in size; note: potency is the fitted concentration of half-maximal effect
# Procedure, shortened: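 Tox21 10K library tested in qHTS format on ER-beta-bla HEK293T cells stimulated with 1nM E2; 16 hr treatment at 37C. Same-well CellTiter-Glo luminescence served as the cell viability measure.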
# [16] = target: Estrogen receptor (Homo sapiens) (UniProt P03372); test: qHTS assay to identify small molecule agonists of the estrogen receptor alpha (ER-alpha) signaling pathway in the presence of an antagonist (AID 1259383; calls by dose curve; note: top concentration of the series differs between compounds; nearly all actives have a fitted effect of over 15% in size)
# Procedure, shortened: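 In VM7Luc4E2 cells, 4,000 per well, compounds at 15 concentrations were co-incubated 22hr at 37C with 10.0nM final ICI-182,780. Luminescence from the stably transfected 4×ERE-luciferase reporter was recorded 30min after ONE-Glo addition.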
# [17] = qHTS assay to identify small molecule agonists or antagonists of the thyroid stimulating hormone receptor (TSHR) signaling pathway - wild type cell line counter screen (AID 1259384; calls by dose curve)
# Procedure, shortened: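 Wild-type HEK293 cells were plated 18 h at 37 C/5% CO2, pin-dosed with compound plus Ro20-1724 medium, held 30 min at room temperature, then given cAMP-d2 and anti-cAMP-cryptate; fluorescence was read after 1 h. Fifteen concentrations, triplicate.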
# [18] = qHTS assay to identify small molecule phospholipidosis (PLD) inducers (AID 1259344; active = well fitted curve in the direction sought with a large enough effect; an effect the other way counts as inactive or inconclusive)
# Procedure, shortened: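 HepG2 cells grown on collagen I take up LipidTOX Red while exposed to compound for 24 h; after fixation they are imaged at 20x and pit metrics are extracted.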
# Estrogen receptor (Homo sapiens), sequence (P03372 whole entry, looked up): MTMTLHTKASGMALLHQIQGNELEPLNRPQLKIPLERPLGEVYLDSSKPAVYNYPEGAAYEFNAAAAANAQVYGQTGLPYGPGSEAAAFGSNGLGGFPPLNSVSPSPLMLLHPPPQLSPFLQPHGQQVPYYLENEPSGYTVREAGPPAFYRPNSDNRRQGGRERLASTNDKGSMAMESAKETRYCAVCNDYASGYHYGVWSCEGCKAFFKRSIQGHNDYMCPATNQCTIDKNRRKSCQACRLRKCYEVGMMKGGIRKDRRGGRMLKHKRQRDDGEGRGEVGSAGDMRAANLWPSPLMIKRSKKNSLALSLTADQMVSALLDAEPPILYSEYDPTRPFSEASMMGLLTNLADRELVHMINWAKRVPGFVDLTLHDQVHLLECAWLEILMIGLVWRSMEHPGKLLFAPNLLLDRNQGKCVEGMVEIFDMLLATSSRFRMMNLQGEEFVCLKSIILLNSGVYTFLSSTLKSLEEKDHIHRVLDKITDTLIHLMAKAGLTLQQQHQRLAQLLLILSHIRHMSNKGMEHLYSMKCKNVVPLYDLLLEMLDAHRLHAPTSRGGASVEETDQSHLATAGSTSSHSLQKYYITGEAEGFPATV
# Estrogen receptor beta (Homo sapiens), sequence (Q92731 whole entry, looked up): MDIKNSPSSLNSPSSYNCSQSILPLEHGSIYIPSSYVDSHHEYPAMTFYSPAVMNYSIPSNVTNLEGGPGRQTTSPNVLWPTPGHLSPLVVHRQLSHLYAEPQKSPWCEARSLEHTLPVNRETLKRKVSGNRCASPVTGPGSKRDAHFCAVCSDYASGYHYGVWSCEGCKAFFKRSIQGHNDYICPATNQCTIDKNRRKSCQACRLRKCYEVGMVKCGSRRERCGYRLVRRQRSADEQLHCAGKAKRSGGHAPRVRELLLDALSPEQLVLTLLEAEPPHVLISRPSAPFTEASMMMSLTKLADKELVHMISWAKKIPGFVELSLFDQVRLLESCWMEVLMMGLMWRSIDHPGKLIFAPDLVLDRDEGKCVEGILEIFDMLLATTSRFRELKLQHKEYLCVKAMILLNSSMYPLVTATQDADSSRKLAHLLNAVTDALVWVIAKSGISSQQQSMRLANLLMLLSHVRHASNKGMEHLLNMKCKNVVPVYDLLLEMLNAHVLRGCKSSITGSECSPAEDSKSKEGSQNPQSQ
Compound,Potency [1],Potency [2],Potency [3],Potency [4],Potency [5],Potency [6],Potency [7],Potency [8],Potency [9],Potency [10],Potency [11],Potency [12],Potency [13],Potency [14],Potency [15],Potency [16],outcome [17],Potency [18]
CCCCN(CCCC)C(C(N)=O)c1ccc(OC)cc1 (stereo not given),inactive,inactive,inactive,inactive,inactive,inactive,inactive,inactive,inactive,inactive,inactive,inactive,inactive,inactive,inactive,inactive,,
C=C(C)CCCC(C)CCO (stereo not given),inactive,inactive,inactive,inactive,inactive,inactive,inactive,inactive,inactive,,inactive,inactive,inactive,inactive,inactive,inactive,inactive,
O=C(/C=C/c1ccc(O)c(O)c1)O[C@@H]1C[C@@](OC(=O)/C=C/c2ccc(O)c(O)c2)(C(=O)O)C[C@@H](O)[C@@H]1O,inactive,inactive,inactive,inactive,inactive,inactive,,inactive,inactive,inactive,,,inactive,inactive,inactive,inactive,inactive,inactive
CCc1ccccc1,inactive,inactive,inactive,inactive,inactive,inactive,inactive,inactive,inactive,inactive,inactive,inactive,inactive,inactive,inactive,inactive,inactive,
CN1C(C(=O)Nc2ccccn2)=C(O)c2sccc2S1(=O)=O,inactive,inactive,inactive,inactive,inactive,inactive,inactive,inactive,inactive,inactive,inactive,inactive,inactive,inactive,inactive,inactive,,
CC1(CN2CCC(n3c(=O)[nH]c4ccccc43)CC2)OCc2ccccc2-n2cccc21 (stereo not given),inactive,inactive,inactive,29.8 µM (active),inactive,inactive,inactive,inactive,inactive,23.7 µM (active),inactive,,29.8 µM (active),23.7 µM (active),29.8 µM (active),inactive,inactive,
CCOC(=O)c1ccccc1C(=C1C=C(Br)C(=O)C(Br)=C1)c1cc(Br)c(O)c(Br)c1,inactive,inactive,inactive,inactive,inactive,inactive,inactive,inactive,inactive,inactive,,,,57.5 µM (active),,inactive,,
CO[C@]1(NC(=O)CSC(F)F)C(=O)N2C(C(=O)O)=C(CSc3nnnn3CCO)CO[C@H]21,inactive,inactive,inactive,inactive,inactive,inactive,,inactive,inactive,inactive,inactive,,inactive,inactive,inactive,inactive,,inactive
Nc1ncnc2c1ncn2[C@H]1CC[C@@H](CO)O1,inactive,inactive,inactive,inactive,inactive,inactive,,inactive,inactive,inactive,inactive,inactive,inactive,inactive,inactive,inactive,inactive,inactive
CN1CCCN=C1COC(=O)C(O)(c1ccccc1)C1CCCCC1 (stereo not given),inactive,inactive,inactive,inactive,inactive,inactive,inactive,inactive,inactive,,inactive,inactive,inactive,inactive,inactive,inactive,,
O=c1[nH]c2ccc(Cl)cc2o1,inactive,inactive,inactive,inactive,inactive,inactive,inactive,inactive,inactive,inactive,inactive,inactive,inactive,inactive,inactive,inactive,inactive,
O=C=Nc1ccc(Cl)c(Cl)c1,inactive,inactive,inactive,inactive,inactive,inactive,inactive,inactive,inactive,inactive,,,inactive,47.8 µM (active),,inactive,inactive,
O[C@@H]1CO[C@H]2[C@@H]1OC[C@@H]2O,inactive,inactive,inactive,inactive,inactive,,inactive,inactive,inactive,inactive,inactive,inactive,inactive,inactive,inactive,inactive,inactive,inactive
O=Cc1c2ccccc2c(Cl)c2ccccc12,inactive,inactive,inactive,inactive,inactive,inactive,inactive,inactive,inactive,inactive,,,,inactive,inactive,inactive,,
CN1C(=O)OC(C)(C)C1=O,inactive,inactive,inactive,inactive,,inactive,inactive,inactive,,inactive,inactive,,inactive,inactive,inactive,inactive,,inactive
O=c1[nH]ncc2ccccc12,inactive,inactive,inactive,inactive,inactive,inactive,inactive,inactive,inactive,,inactive,,inactive,inactive,inactive,inactive,inactive,
CC(=O)Oc1ccc([N+](=O)[O-])cc1CCl,inactive,54.5 µM (active),30.6 µM (active),inactive,inactive,inactive,27.3 µM (active),27.3 µM (active),,inactive,,,30.6 µM (active),inactive,inactive,inactive,,
Cc1[nH]cnc1CN1CCc2c(c3ccccc3n2C)C1=O,inactive,inactive,inactive,,inactive,inactive,inactive,inactive,inactive,inactive,inactive,inactive,inactive,inactive,inactive,,inactive,inactive

Compound,Potency [1],Potency [2],Potency [3],Potency [4],Potency [5],Potency [6],Potency [7],Potency [8],Potency [9],Potency [10],Potency [11],Potency [12],Potency [13],Potency [14],Potency [15],Potency [16],outcome [17],Potency [18]
OCCOCC#CCOCCO,inactive,inactive,inactive,inactive,inactive,inactive,inactive,inactive,,,inactive,inactive,inactive,inactive,inactive,inactive,inactive,
CC(=O)OCC[N+](C)(C)C,inactive,inactive,inactive,,inactive,inactive,,inactive,inactive,inactive,inactive,inactive,inactive,inactive,inactive,,inactive,inactive
COc1ccccc1N1CCN(CC(O)COc2cccc3ccccc23)CC1 (stereo not given),inactive,inactive,inactive,,inactive,inactive,,inactive,inactive,,inactive,23.7 µM (active),inactive,5.96 µM (active),5.96 µM (active),,inactive,inactive
CCCCCC#CC(=O)OC,inactive,inactive,inactive,inactive,inactive,inactive,,inactive,inactive,inactive,,,inactive,,inactive,inactive,,
NCCNCCO,inactive,inactive,inactive,inactive,inactive,,inactive,inactive,,inactive,,inactive,inactive,inactive,inactive,inactive,inactive,
CO/N=C(/C(=O)N[C@@H]1C(=O)N2C(C(=O)O)=C(COC(N)=O)CS[C@H]12)c1ccco1,inactive,inactive,inactive,,inactive,inactive,inactive,inactive,inactive,inactive,inactive,inactive,inactive,inactive,inactive,,inactive,inactive
CCC(C)(C)OC,inactive,inactive,inactive,inactive,inactive,inactive,inactive,inactive,,inactive,inactive,,inactive,inactive,inactive,inactive,inactive,
CCC=CC#N,inactive,inactive,inactive,inactive,21 µM (active),inactive,inactive,inactive,,inactive,inactive,,inactive,inactive,inactive,inactive,,
O=C(O)C[C@H](NC(=O)OCc1ccccc1)C(=O)O,inactive,inactive,inactive,inactive,inactive,inactive,,inactive,inactive,inactive,inactive,,inactive,inactive,inactive,inactive,inactive,
C[C@@H](CN(C)C)CN1c2ccccc2Sc2ccccc21,inactive,inactive,inactive,inactive,inactive,inactive,,,inactive,,inactive,23.7 µM (active),,18.8 µM (active),21.1 µM (active),inactive,,
C1C[C@@H]2[C@H]3CC[C@H](C3)[C@@H]2C1,inactive,inactive,inactive,inactive,inactive,,inactive,inactive,inactive,inactive,,,inactive,,inactive,inactive,inactive,
CCOC(=O)c1ccc(I)cc1,inactive,inactive,inactive,inactive,inactive,inactive,,inactive,inactive,inactive,,,inactive,inactive,inactive,inactive,inactive,
COc1ccccc1Oc1c(NS(=O)(=O)c2ccc(C(C)(C)C)cc2)nc(-c2ncccn2)nc1OCCO,inactive,inactive,inactive,,inactive,inactive,inactive,26.6 µM (active),inactive,15 µM (active),,,inactive,,inactive,inactive,inactive,inactive
CCC1NC(=O)c2cc(S(N)(=O)=O)c(Cl)cc2N1 (stereo not given),inactive,inactive,inactive,,inactive,inactive,inactive,inactive,inactive,inactive,inactive,,inactive,,inactive,,inactive,inactive
C=COCC(C)C,inactive,inactive,inactive,inactive,inactive,inactive,,inactive,inactive,inactive,,,inactive,inactive,inactive,inactive,,
CCCC(=O)C(=O)O,inactive,inactive,inactive,inactive,inactive,inactive,,inactive,inactive,inactive,inactive,inactive,inactive,inactive,inactive,inactive,inactive,
CCCCOc1ccc(OCCCN2CCOCC2)cc1,inactive,inactive,inactive,,inactive,inactive,inactive,inactive,,13.3 µM (active),inactive,inactive,inactive,,inactive,inactive,inactive,inactive
